Screening data as filed in PubChem BioAssay.
The list is not random: actives were taken first. Their share in the collection is about 9.2%.
ELG1 genotoxic: genotoxicity induction in ELG1-luciferase HEK293T cells; HEK293T ELG1-luciferase reporter, luminescence, 16 h; Potency, µM (doses to about 46 µM), hits mostly activators; 330,000 tested, 1.3% active; AID 504466; note: nearly all actives have a fitted effect of over 60% in size
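16 hr compound incubation (37 °C, 5% CO2) of HEK293T cells carrying luciferase-tagged ELG1; luciferase then measured by ONE-Glo luminescence after 30 min at RT.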
Rab9 promoter act: Rab9 promoter activation; 320,000 tested, 2.8% active; Potency, µM (titrated, usually from 9.22 µM), usual class: activators; AID 485297; Huh7 Rab9 promoter-luciferase reporter, luminescence, 24 h; note: nearly all actives have a fitted effect of over 60% in size
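Luciferase signal after 10 min detection reagent at ambient indicates Rab9 promoter upregulation; stably transfected Huh7 cells were treated 24 h with compound in DMSO at 37 °C, 5% CO2.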
ELG1 DNA repair: ELG1-dependent DNA repair inhibition. AID 504467. Potency, µM (top dose mostly 46.1 µM), actives largely listed as inhibitors. 330,000 tested, 2.3% active. HEK293T ELG1-luciferase reporter, luminescence, 16 h; DNA damage induced by 5-fluorouridine; note: nearly all actives have a fitted effect of over 55% in size
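In this reporter screen, reduction of luminescence relative to DMSO vehicle indicated activity. Compounds and 5-fluorouridine were added together to 2,000 cells per well, incubated for 16 hr at 37 °C, then developed with ONE-Glo.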
SMN2 splice enh: enhancers of SMN2 splice variant expression | HEK293 SMN2-luciferase splicing reporter, luminescence, 30-36 h | 210,000 tested, 2.8% active | Potency, µM (top dose mostly 46.1 µM), hits mostly activators; note: nearly all actives have a fitted effect of over 55% in size
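HEK293 cells carry an SMN2 […]–luciferase reporter in which exon 7 inclusion puts luciferase in frame. Cells were plated 10-12 h before compound addition, then incubated 30-36 h at 37C. ONE-Glo luminescence was read; sodium butyrate at 4.5 mM final served as control.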
NPC1 prom act: activates the NPC1 promoter | Potency, µM (titrated, usually from 9.22 µM), actives largely listed as activators | 320,000 tested, 2.4% active | Huh7 NPC1 promoter luciferase reporter, 24 h; note: nearly all actives have a fitted effect of over 60% in size
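Readout is luciferase luminescence, reflecting NPC1 promoter activation in stably transfected Huh7 cells after 24 h compound exposure at 37 °C in reduced-serum medium with 10% FBS.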
FLuc modulator: inhibits or activates purified firefly luciferase, miR-21 counter-screen. AID 588342. Potency, µM (series often up to 57.5 µM), actives largely listed as inhibitors. 360,000 tested, 6.9% active. purified FLuc, Km substrates, luminescence inhibition; note: nearly all actives have a fitted effect of over 55% in size
Target sequence (P08659 whole entry, looked up): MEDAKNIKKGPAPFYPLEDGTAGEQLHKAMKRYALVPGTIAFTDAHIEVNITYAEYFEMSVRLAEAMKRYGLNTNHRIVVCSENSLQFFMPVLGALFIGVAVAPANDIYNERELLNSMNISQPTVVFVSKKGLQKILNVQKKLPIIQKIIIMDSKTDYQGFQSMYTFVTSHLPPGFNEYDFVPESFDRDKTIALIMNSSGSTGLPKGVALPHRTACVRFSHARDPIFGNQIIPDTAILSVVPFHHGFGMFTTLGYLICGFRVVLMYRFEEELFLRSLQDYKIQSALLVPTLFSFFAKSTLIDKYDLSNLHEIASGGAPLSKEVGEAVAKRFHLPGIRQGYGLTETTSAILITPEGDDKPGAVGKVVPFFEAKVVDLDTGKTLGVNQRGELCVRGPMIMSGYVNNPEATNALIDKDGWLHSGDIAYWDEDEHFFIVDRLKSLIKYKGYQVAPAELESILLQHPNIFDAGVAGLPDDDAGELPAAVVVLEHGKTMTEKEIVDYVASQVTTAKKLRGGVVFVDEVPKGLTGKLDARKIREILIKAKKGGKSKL
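Purified P. pyralis luciferase, 10 nM final, with Km-level 10 uM D-luciferin and 10 uM ATP in 50 mM Tris acetate pH 7.5, 10 mM Mg acetate, 0.01% Tween-20, 0.05% BSA; 6-point qHTS titration about 60 µM downward; luminescence read.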
Hits are given with their value; n = inactive; u = inconclusive; x = no result given; [ ] = remark or other dose. Calls come from the whole dose curve; as a rule, active = well fitted curve in the direction sought with a large enough effect; inconclusive = small, poorly fitted or top-dose-only effect, or another doubt; inactive = no such curve, though single readings can be large; an effect the other way counts as inactive or inconclusive.

SMILES | ELG1 genotoxic | Rab9 promoter act | ELG1 DNA repair | SMN2 splice enh | NPC1 prom act | FLuc modulator
CC1CN(C(=O)CCC(=O)NC2CCCCC2)c2ccccc2S1 (stereo not drawn) | n | n | n | x | n | n
CC(C)(CO)NC(=O)Nc1ccc(Cl)c(Cl)c1 | n | n | n | n | n | n
CC1CCCCN1CCCNC(=O)c1ccc(NC(=O)C2=CSCCO2)cc1 (stereo not drawn) | n | n | n | x | n | n
CCOc1ccccc1C(=O)N[C@H](C(=O)OCc1csc(CC(=O)Nc2ccc(C)cc2)n1)C(C)C | n | x | 23.1µM | x | x | x
CN(C)C=Nc1ccc2nc3c(cc2c1)[nH]c1ccccc13 | u | 1.41µM | u | x | 1.26µM | 1.35µM
CC1CCN(C(=O)CCCC(=O)N2CCC(C)CC2)CC1 | n | n | n | x | u | 9.5µM
N/C(=N\OS(=O)(=O)c1ccc(Cl)cc1)c1ccccn1 | 23.1µM | n | u | n | n | n
Cc1nc2ccccc2c(=O)n1/N=C/c1cn(-c2ccccc2)nc1-c1cccs1 | n | n | u | n | n | 2.69µM
CC(C)Oc1ccc(C(=O)Nc2ccc(C(F)(F)F)n(C)c2=O)cc1 | n | n | u | n | n | 19µM
COc1cccc(-c2nnc(NC(=O)c3ccc(S(=O)(=O)N4CC(C)OC(C)C4)cc3)o2)c1 (stereo not drawn) | n | n | 2.6µM | n | n | n
N#Cc1c(N)nc2c(c1N)CC(CO)O2 (stereo not drawn) | n | n | n | n | n | n
Cc1cc(=O)[nH]c(SCC(=O)Nc2nc(-c3ccccc3)cs2)n1 | n | n | u | n | n | n
CCOC(=O)c1ccc(NC(=O)c2noc3c2CCCC3)cc1 | x | x | x | x | x | 8.49µM
CCCc1cc(=O)[nH]c(SCC(=O)N2CC3(C)CC2CC(C)(C)C3)n1 (stereo not drawn) | n | n | n | x | n | n
Cn1c(=O)c(C(=O)CCl)c(N)n(CC2CC2)c1=O | n | n | u | n | n | n
CCOc1ccc2ccccc2c1/C=N\NC(=O)OC | n | n | n | n | n | n
Nc1ccc(-c2nc3ncccc3o2)c(Cl)c1 | 10.3µM | 3.16µM | u | 12.6µM | 2µM | 4.78µM
Cc1cc(C)n2nc(N)c(N=Nc3ccccc3)c2n1 | n | n | n | x | n | 15µM
CCOc1ccc(/C=C/C(=O)Nc2cccc(C(C)=O)c2)cc1 | n | u | u | u | u | 1.2µM
CCCCOc1ccc(S(N)(=O)=O)cc1 | n | n | n | n | n | n
NC(=O)c1nnsc1Sc1c(C(N)=O)nnn1-c1cccc(N)c1 | n | n | n | n | n | n
CS(=O)(=O)c1ccc(N2CCN(S(=O)(=O)c3cccs3)CC2)c([N+](=O)[O-])c1 | n | n | u | x | n | n
CCOc1ccc(CO[C@@H]2O[C@H](CO)[C@@H](O)[C@H](O)[C@H]2NC(C)=O)cc1OC | n | n | n | x | n | n
CCN(CC)c1ccc(C(=O)NNC(=O)c2cccn2C)cc1 | u | 3.5µM | u | x | u | u
COc1ccc(-c2csc(NC(=O)COc3ccc(N(C)S(=O)(=O)c4ccc(C)cc4)cc3)n2)cc1 | n | n | 7.3µM | n[1.84 µM] | n | n
SMILES | ELG1 genotoxic | Rab9 promoter act | ELG1 DNA repair | SMN2 splice enh | NPC1 prom act | FLuc modulator
Cc1ccc(NC(=S)c2ccc3ccccc3n2)c(C)c1 | u | 1.6µM | u | x | 1.1µM | 11µM
CC1=C(C#N)C(=O)NC(=O)/C1=C\c1ccc(-c2ccc(C)cc2[N+](=O)[O-])o1 | n | n | n | n | n | 26.9µM
COC(=O)C(Cc1ccc(O)cc1)NC(=O)C(CC(=O)OC(C)(C)C)NC(=O)OC(C)(C)C (stereo not drawn) | n | n | n | x | n | n
COc1ccccc1OCC(=O)Nc1nc(C)c(C)s1 | u | 4µM | u | x | 2.8µM | 8.5µM
CC(N)=NCCCC(N)C(=O)O (stereo not drawn) | x | x | x | n | x | x
O=C(N/N=C/c1ccccc1)c1ccc(-c2ccccc2)cc1 | n | u | n | x | n | n
O=C(Nc1ccc(Br)cn1)c1cccc(-c2cc3ccccc3oc2=O)c1 | u | 3.98µM | u | 11.2µM | 1.78µM | 12µM
CCc1nc2ccccc2c(C(=O)OCc2nc3ccccc3c(=O)[nH]2)c1C | n | x | 13µM | x | x | x
CCOC(=O)C1(C)/C(=N/Nc2ccccc2Cl)C(=O)C(=O)N1c1ccccc1 (stereo not drawn) | n | n | n | n | n | n
CC1(c2ccccc2)NC(=O)N(CC(=O)NNC(=O)c2ccccc2)C1=O (stereo not drawn) | n | n | n | x | n | n
O=C(Nc1ccc2nc(-c3ccc(Br)o3)[nH]c2c1)c1cccs1 | n | n | n | n | n | 4.3µM
O=C(C[C@H]1C/C=C\C[C@@H](Cc2ccc(F)cc2)C(=O)OC[C@H]2CCCN2C1=O)NCCO | n | x | n | x | x | x
COc1ccccc1CC(=O)Nc1ccc2c(c1)CCC2 | n | n | u | n | n | u
Cc1ccc(-n2ccc(=O)c(C(=O)Nc3ccc(S(=O)(=O)Nc4nccs4)cc3)n2)cc1 | n | n | n | x | n | n
FC(F)Oc1ccc(-c2csc(=Nc3cccnc3)n2CC2CCCO2)cc1 (stereo not drawn) | n | n | u | n | n | n
CCc1ccccc1NC(=O)c1oc(=O)c2ccccc2c1-c1ccccc1 | x | x | x | x | x | n
O=[N+]([O-])c1ccccc1Nc1nc(-c2cccnc2)cs1 | u | n | n | x | u | 11µM
CCn1cc(S(=O)(=O)Nc2cc(C)ccc2F)cn1 | n | n | n | x | n | n
COc1ccc(Cc2nc3ccc(C(=O)NC4CCOC4)cc3o2)cc1 (stereo not drawn) | n | n | n | x | n | n
O=C(NC(=S)Nc1ccccc1N1CCCCC1)c1ccc(-c2cccc([N+](=O)[O-])c2)o1 | n | n | u | n | n | n
CCN1CCN(c2cc3c(nn2)Oc2ccccc2N3C)CC1 | u | u | u | 16µM | n | 17µM
Cn1c(NC(=O)CCC2CCCCC2)cc(=O)n(C)c1=O | 3.3µM | 1.4µM | u | 11µM | 4µM | 5.4µM
Cn1cc(S(=O)(=O)N2CCCCCC2)cc1C(=O)Nc1ccc(Cl)c(C(F)(F)F)c1 | x | x | x | x | x | n
O=C(OCC(=O)N1CCCC1)c1cc(Cl)ccc1[N+](=O)[O-] | n | n | n | x | n | n
Nc1ccc2c(c1)C(=O)C(=O)c1ccccc1-2 | n | n | 4.6µM | n | n | u
COc1cccc(CNc2ccc(N3CCCCC3)cc2)c1OC | n | n | n | n | u | u
COC(=O)Nc1nnc(-c2ccco2)s1 | n | n | u | x | n | n
COc1ccc(NS(=O)(=O)c2cc(OCC(N)=O)c(C)cc2Cl)cc1 | n | n | n | n | n | n
